TbREL1 primary – TbREL1 inhibition, primary screen. inhibition, % at 9.66 µM. TbREL1 RNA ligation, FRET fluorescence. AID 1117264. hit rate 0.49% among 89,000;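 active = inhibition above the mean inhibition across all screened compounds plus 3 SD, cut at about 11% in these data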
Target sequence (P86926 whole entry, looked up): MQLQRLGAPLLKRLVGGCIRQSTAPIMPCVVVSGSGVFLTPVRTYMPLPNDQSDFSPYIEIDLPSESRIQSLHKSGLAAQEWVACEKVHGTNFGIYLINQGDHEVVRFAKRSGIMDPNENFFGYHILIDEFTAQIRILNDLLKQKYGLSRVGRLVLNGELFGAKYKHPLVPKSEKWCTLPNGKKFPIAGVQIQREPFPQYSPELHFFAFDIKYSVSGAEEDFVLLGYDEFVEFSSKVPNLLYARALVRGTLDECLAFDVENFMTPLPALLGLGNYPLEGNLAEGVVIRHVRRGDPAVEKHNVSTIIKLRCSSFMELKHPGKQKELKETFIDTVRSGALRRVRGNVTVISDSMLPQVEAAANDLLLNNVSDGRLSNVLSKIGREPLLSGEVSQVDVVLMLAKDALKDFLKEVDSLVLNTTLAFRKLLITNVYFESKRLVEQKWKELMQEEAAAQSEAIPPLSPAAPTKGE
TbREL1 conf – TbREL1 inhibition, confirmation; shares compounds with TbREL1 primary; TbREL1 RNA ligation, FRET fluorescence; inhibition, % at 9.66 µM; hit rate 37% among 390; AID 1117282;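 active = mean inhibition across replicates above a set limit taken from the earlier primary screen, cut at about 11% in these data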
Of the large screens only hits and unclear results are named; the others gave an inactive call (follow-up assays come after a bar, where shown). Shown is part of a subset that was picked to be rich in hits.

COC(=O)C1=C(C)N(Cc2cccc(C(F)(F)F)c2)C(=NCc2ccccc2C(F)(F)F)NC1c1cccc(F)c1 (stereo unspecified)	TbREL1 primary 15 | TbREL1 conf 22
C=CCN=C1NC(c2cccc(F)c2)C(C(=O)OC)=C(C)N1Cc1cccc(C(F)(F)F)c1 (stereo unspecified)	TbREL1 primary 11 | TbREL1 conf 12
O=C(O)c1ccc(N2C(=O)CSC2=S)cc1	none
O=C(O)c1ccc2c(c1)C1C=CCC1C(c1ccncc1)N2 (stereo unspecified)	none
O=C(O)COCc1nc2ccccc2s1	TbREL1 primary 12 | TbREL1 conf inactive
Cc1ccc(CN2CCCCC(NC(=O)c3ccccc3C)C2=O)cc1 (stereo unspecified)	none
CC(C)c1ccccc1NC(=O)[C@@H]1CCCN1S(=O)(=O)c1cccc2cccnc12	none
Cc1n[nH]c(C)c1NC(=O)CN1CCN(S(=O)(=O)c2ccc(C(F)(F)F)cc2)CC1	TbREL1 primary 11 | TbREL1 conf inactive
c1ccc(Cn2ccc3ccc(-c4ccc5ccn(Cc6ccc(-c7ccccc7)cc6)c5c4)cc32)cc1	none
COc1ccccc1NC(=S)OCCN1CCCC12CCC(c1ccccc1)CC2 (stereo unspecified)	none
O=C(CSc1nc2ccccc2n1Cc1ccccc1Cl)NN=C/C(Br)=C/c1ccccc1	none
O=C(NN1C(=O)CSC1=S)C(=O)NN1C(=O)CSC1=S	TbREL1 primary 38 | TbREL1 conf 19
CCOc1ccc(-n2c(SCC(=O)Nc3ccc(S(=O)(=O)Nc4cc(C)nc(C)n4)cc3)nnc2-c2ccc(C)cc2)cc1	none
O=Cc1ccc(-c2ccc(C(=O)O)cc2)o1	none
O=C(CN1C(=O)c2ccccc2C1=O)Nc1cc([N+](=O)[O-])ccc1O	none
CCN=C1NC(c2ccccc2C(F)(F)F)C(C(=O)OC)=C(C)N1Cc1ccc(C(F)(F)F)cc1 (stereo unspecified)	TbREL1 primary 12 | TbREL1 conf 17
Cn1c(=O)c2cc(S(=O)(=O)N3CCN(Cc4ccccc4)CC3)ccc2n(C)c1=O	none
COC(=O)[C@]12C[C@H](CC(=O)NCCCCc3ccccc3)C(=O)N(Cc3cccc4ccccc34)C1=C[C@H](COCc1ccccc1)O[C@@H]2C	none
COC(=O)[C@]12C[C@H](CC(=O)NCCCN3CCCC3=O)C(=O)N(Cc3ccco3)C1=C[C@H](C1CCCC1)O[C@@H]2C	none
O=C(Nc1ccc(N2C(=O)CC3(CCCCC3)C2=O)c(Cl)c1)c1ccccn1	none
CC(=O)c1cc(-c2cccc([N+](=O)[O-])c2)c(=O)n2c1CCC2	none
COC(=O)C1=C(C)N(Cc2ccccc2)C(=S)NC1c1cccc(Br)c1 (stereo unspecified)	none
Cc1occc1-c1nnc(SCC(=O)N2CCN(c3ncccn3)CC2)n1-c1ccccc1	none
CC(=O)Nc1ccc(/C=N\NC(=O)c2cccc(S(=O)(=O)N(C)C)c2)cc1	none
COc1ccc(C2=Nn3c(nnc3C3CCCCC3)SC2)cc1	none
COc1cc(C(=O)N2CCN(c3ccccc3O)CC2)ccc1OCC(=O)N1CCOCC1	none
COC(=O)C1=C(C)N(CC(C)C)C(=S)NC1c1cccc(F)c1 (stereo unspecified)	none
Cc1ccccc1NC(=O)Cn1nnc(-c2ccncc2)n1	none
N=C1S/C(=C\c2ccc(-c3ccccc3C(=O)O)o2)C(=O)N1c1ccc2c(c1)OCO2	none
NC(=O)C1CCN(c2nc(-c3ccc4c(c3)CCO4)cs2)CC1	none
Cn1c(SCC2CCCCC2)nnc1-c1ccco1	none
Cc1n[nH]c(C)c1S(=O)(=O)NC(C)Cc1ccccn1 (stereo unspecified)	none
O=C(O)c1ccc(CN2C(=O)CSC2=S)cc1	none
COc1ccc(C2C(C(=O)N3CCCCC3C)CC(=O)N2c2ccc(OC)cc2)cc1 (stereo unspecified)	none
NC(=O)c1ccccc1OCc1nc2ccccc2s1	none
CCOC(=O)[C@]12CCCC=C1N(CCCOC)C(=O)[C@@H]2CC(=O)N1CCC(c2ccccc2)CC1	none
Cc1nc2ccc(S(=O)(=O)NCC(=O)NCc3ccccc3C)cc2s1	none
COc1ccc(CSc2nnc(SCc3ccccc3)s2)cc1	none
COc1ccc(-c2nnc(SCc3cccc(F)c3)n2-c2ccccc2)cc1	none
O=c1/c(=C/c2ccco2)sc2n1CN(c1ccccc1)CN=2	none
COC(=O)C1=C(C)N(Cc2ccccc2)C(=NCc2cc(OC)c(OC)c(OC)c2)N[C@H]1CCc1ccccc1	none
COC(=O)C1=C(C)N(C)C(=NCc2cccc(C(F)(F)F)c2)NC1c1ccccc1C(F)(F)F (stereo unspecified)	none
O=c1cc2oc3cc(O)c(O)cc3c(-c3ccccc3[N+](=O)[O-])c-2cc1O	TbREL1 primary 21 | TbREL1 conf 26
Cc1ccc(-c2nnc3n2N=C(c2ccc(-c4ccccc4)cc2)CS3)cc1	TbREL1 primary 27 | TbREL1 conf inactive
Nn1c(SCC(=O)Nc2ccc(S(=O)(=O)Nc3nccs3)cc2)nnc1-c1ccco1	none
COc1ccc(C2C(C(=O)Nc3ccc(Cl)cc3)CCC(=O)N2c2ccc(OC)cc2)cc1 (stereo unspecified)	none
Nn1c(SCC(=O)Nc2ccc(Br)cn2)nnc1-c1n[nH]c2c1CCC2	none
CN1CCN(c2ccc(-c3csc(N4CCC(C(N)=O)CC4)n3)cc2)CC1	none
O=C(C1CCN(CCCc2ccccc2)CC1)N1CCCCC1	TbREL1 primary 12 | TbREL1 conf inactive
CNc1nc(N)c([N+](=O)[O-])c(Nc2ccccc2)n1	none
Cc1nc(S/C(=C/c2ccc(-c3ccc(C(=O)O)cc3)o2)C(=O)O)n[nH]1	TbREL1 primary 21 | TbREL1 conf 17
CCCC1CCC2(CC1)CCC2OC(=S)Nc1ccccc1C(F)(F)F (stereo unspecified)	none
CC[C@@]1(c2ccc(C)cc2)C(=O)N(C(=O)OC)N1C(=O)OC	none
O=C(c1cccc(F)c1)N(Cc1ccccn1)CC1CCCO1 (stereo unspecified)	none
Cc1ccccc1NC(=S)N(CCN(C)C)C(C)c1cccnc1 (stereo unspecified)	none
COC(=O)[C@]12C[C@H](CC(=O)NCC3CCCCC3)C(=O)N(Cc3cccc4ccccc34)C1=C[C@H](C(C)C)O[C@@H]2C1CC1	none
N#CC1=C(N)n2c(s/c(=C\c3ccco3)c2=O)=C(C#N)C1c1ccco1 (stereo unspecified)	TbREL1 primary 27 | TbREL1 conf inactive
COc1ccccc1CNC(=O)NC1CCN(CC(=O)Nc2ccc3c(c2)OCCO3)CC1	none
COC(=O)[C@]12C[C@H](CC(=O)NCC3CCCCC3)C(=O)N(Cc3cccc4ccccc34)C1=C[C@H](COCc1ccccc1)O[C@@H]2C	none
O=C(O)c1ccccc1-c1ccc(/C=C/c2cc(C(F)(F)F)[nH]c(=O)n2)o1	none
O=S(=O)(c1ccc(Br)cc1)N1CCN=C1SCc1cccc(F)c1	TbREL1 primary 11 | TbREL1 conf inactive
COC(=O)C1=C(C)N(C)C(=NCc2ccccc2C(F)(F)F)NC1c1cccc(F)c1 (stereo unspecified)	TbREL1 primary 13 | TbREL1 conf 18
O=C(C1CCCN1S(=O)(=O)c1cccs1)N1CCc2ccccc2C1 (stereo unspecified)	none
